The supplement of paper PMC8728848
Shown is part of a subset that was picked to be rich in the strongest signals.

How the values were obtained:
Experiment in all cases: glycan array binding signal (z-score within array); higher = stronger binding
Conditions in all cases: glycan notation: IUPAC condensed, linker removed
[1] = molecular target: Fuc(a1-2)Gal(b1-4)GlcNAc(b1-6)GalNAc
Procedure, shortened: (§1)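 The binding signal is a Z-score computed within each array. Data were drawn from 3228 arrays in the Consortium for Functional Glycomics database, restricted to those with a known protein sequence. Scores were averaged over arrays of the same protein sequence at different concentrations or buffers, and over linkers, and negative values can be taken as non-binding.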

[2] = molecular target: Fuc(a1-2)[Gal(a1-3)]Gal(b1-4)GlcNAc(b1-3)GalNAc
Procedure, shortened: as §1

[3] = molecular target: Fuc(a1-2)[GalNAc(a1-3)]Gal(b1-4)GlcNAc(b1-6)GalNAc
Procedure, shortened: as §1

[4] = molecular target: Fuc(a1-2)[GalNAc(b1-3)]Gal
Procedure, shortened: as §1

[5] = molecular target: Fuc(a1-3)[GalNAc(b1-4)]GlcNAc6S
Procedure, shortened: as §1

Gal(a1-3)Gal(b1-4)GlcNAc = molecular target: Gal(a1-3)Gal(b1-4)GlcNAc
Procedure, shortened: as §1

[6] = molecular target: Gal(a1-3)Gal(b1-4)GlcNAc(b1-6)GalNAc
Procedure, shortened: as §1

[7] = molecular target: Gal(b1-3)GlcNAc(b1-3)Gal(b1-4)[Fuc(a1-3)]GlcNAc(b1-6)[Gal(b1-3)GlcNAc(b1-3)]Gal(b1-4)Glc
Procedure, shortened: as §1

[8] = molecular target: Gal(b1-4)GlcNAc(b1-3)Gal(b1-3)GalNAc
Procedure, shortened: as §1

[9] = molecular target: Gal(b1-4)GlcNAc(b1-3)Gal(b1-4)GlcNAc(b1-3)Gal(b1-4)GlcNAc(b1-3)Gal(b1-4)GlcNAc(b1-2)Man(a1-3)[Gal(b1-4)GlcNAc(b1-3)Gal(b1-4)GlcNAc(b1-3)Gal(b1-4)GlcNAc(b1-3)Gal(b1-4)GlcNAc(b1-2)Man(a1-6)]Man(b1-4)GlcNAc(b1-4)[Fuc(a1-6)]GlcNAc
Procedure, shortened: as §1

[10] = molecular target: Gal(b1-4)GlcNAc(b1-3)Gal(b1-4)GlcNAc(b1-3)Gal(b1-4)GlcNAc(b1-3)Gal(b1-4)GlcNAc(b1-3)Gal(b1-4)GlcNAc(b1-3)Gal(b1-4)GlcNAc(b1-2)Man(a1-3)[Gal(b1-4)GlcNAc(b1-3)Gal(b1-4)GlcNAc(b1-3)Gal(b1-4)GlcNAc(b1-3)Gal(b1-4)GlcNAc(b1-3)Gal(b1-4)GlcNAc(b1-3)Gal(b1-4)GlcNAc(b1-2)Man(a1-6)]Man(b1-4)GlcNAc(b1-4)GlcNAc
Procedure, shortened: as §1

[11] = molecular target: Gal(b1-4)GlcNAc(b1-3)Gal(b1-4)[Fuc(a1-3)]GlcNAc(b1-3)Gal(b1-4)[Fuc(a1-3)]GlcNAc
Procedure, shortened: as §1

[12] = molecular target: Gal(b1-4)GlcNAc(b1-3)[Gal(b1-4)GlcNAc(b1-6)]Gal(b1-4)GlcNAc
Procedure, shortened: as §1

[13] = molecular target: Gal3S(b1-4)[Fuc(a1-3)]Glc6S
Procedure, shortened: as §1

[14] = molecular target: Gal3S(b1-4)[Fuc(a1-3)]GlcNAc6S
Procedure, shortened: as §1

GalNAc(a1-3)Gal = molecular target: GalNAc(a1-3)Gal
Procedure, shortened: as §1

GalNAc(b1-3)Gal = molecular target: GalNAc(b1-3)Gal
Procedure, shortened: as §1

[15] = molecular target: GalNAc(b1-3)Gal(a1-4)Gal(b1-4)GlcNAc(b1-3)Gal(b1-4)Glc
Procedure, shortened: as §1

[16] = molecular target: GalNAc(b1-3)Gal(a1-6)Gal(b1-4)Glc
Procedure, shortened: as §1

GalNAc(b1-4)GlcNAc6S = molecular target: GalNAc(b1-4)GlcNAc6S
Procedure, shortened: as §1

GalNAc4S6S(b1-4)GlcNAc = molecular target: GalNAc4S6S(b1-4)GlcNAc
Procedure, shortened: as §1

[17] = molecular target: Glc(a1-6)Glc(a1-6)Glc(a1-6)Glc
Procedure, shortened: as §1

[18] = molecular target: GlcNAc(a1-4)Gal(b1-4)GlcNAc(b1-3)Gal(b1-4)Glc
Procedure, shortened: as §1

[19] = molecular target: GlcNAc(b1-3)Gal(b1-4)GlcNAc(b1-3)Gal(b1-4)GlcNAc(b1-3)Gal(b1-4)GlcNAc(b1-3)Gal(b1-4)GlcNAc(b1-2)[GlcNAc(b1-3)Gal(b1-4)GlcNAc(b1-3)Gal(b1-4)GlcNAc(b1-3)Gal(b1-4)GlcNAc(b1-3)Gal(b1-4)GlcNAc(b1-6)]Man(a1-6)[GlcNAc(b1-3)Gal(b1-4)GlcNAc(b1-3)Gal(b1-4)GlcNAc(b1-3)Gal(b1-4)GlcNAc(b1-3)Gal(b1-4)GlcNAc(b1-2)Man(a1-3)]Man(b1-4)GlcNAc(b1-4)[Fuc(a1-6)]GlcNAc
Procedure, shortened: as §1

[20] = molecular target: GlcNAc(b1-3)Gal(b1-4)GlcNAc(b1-6)[GlcNAc(b1-3)Gal(b1-3)]GalNAc
Procedure, shortened: as §1

GlcNAc(b1-3)GalNAc = molecular target: GlcNAc(b1-3)GalNAc
Procedure, shortened: as §1

[21] = molecular target: GlcNAc(b1-3)[GlcNAc(b1-6)]GalNAc
Procedure, shortened: as §1

GlcNAc(b1-6)GalNAc = molecular target: GlcNAc(b1-6)GalNAc
Procedure, shortened: as §1

[22] = molecular target: Kdn(a2-3)Gal(b1-4)[Fuc(a1-3)]GlcNAc
Procedure, shortened: as §1

Man(a1-6)Man = molecular target: Man(a1-6)Man
Procedure, shortened: as §1

[23] = molecular target: Neu5Ac(a2-3)Gal(b1-3)GalNAc(b1-4)[Neu5Ac(a2-8)Neu5Ac(a2-3)]Gal(b1-4)Glc
Procedure, shortened: as §1

[24] = molecular target: Neu5Ac(a2-3)Gal(b1-3)GalNAc6S
Procedure, shortened: as §1

[25] = molecular target: Neu5Ac(a2-3)Gal(b1-3)GlcNAc(b1-2)Man
Procedure, shortened: as §1

[26] = molecular target: Neu5Ac(a2-3)Gal(b1-3)GlcNAc(b1-2)Man(a1-3)[Neu5Ac(a2-3)Gal(b1-3)GlcNAc(b1-2)Man(a1-6)]Man(b1-4)GlcNAc(b1-4)GlcNAc
Procedure, shortened: as §1

[27] = molecular target: Neu5Ac(a2-3)Gal(b1-4)GlcNAc(b1-2)Man(a1-3)[GlcNAc(b1-4)][Neu5Ac(a2-3)Gal(b1-4)GlcNAc(b1-2)Man(a1-6)]Man(b1-4)GlcNAc(b1-4)GlcNAc
Procedure, shortened: as §1

[28] = molecular target: Neu5Ac(a2-3)Gal(b1-4)GlcNAc(b1-2)[Neu5Ac(a2-3)Gal(b1-4)GlcNAc(b1-4)]Man(a1-3)[GlcNAc(b1-4)][Neu5Ac(a2-3)Gal(b1-4)GlcNAc(b1-2)[Neu5Ac(a2-3)Gal(b1-4)GlcNAc(b1-6)]Man(a1-6)]Man(b1-4)GlcNAc(b1-4)GlcNAc
Procedure, shortened: as §1

[29] = molecular target: Neu5Ac(a2-3)Gal(b1-4)GlcNAc(b1-3)[Neu5Ac(a2-3)Gal(b1-4)GlcNAc(b1-6)]GalNAc
Procedure, shortened: as §1

[30] = molecular target: Neu5Ac(a2-3)Gal(b1-4)GlcNAc6S
Procedure, shortened: as §1

[31] = molecular target: Neu5Ac(a2-3)Gal(b1-4)[Fuc(a1-3)]GlcNAc
Procedure, shortened: as §1

[32] = molecular target: Neu5Ac(a2-3)Gal(b1-4)[Fuc(a1-3)]GlcNAc(b1-6)[Gal(b1-3)]GalNAc
Procedure, shortened: as §1

[33] = molecular target: Neu5Ac(a2-3)Gal6S(b1-4)GlcNAc
Procedure, shortened: as §1

Neu5Ac(a2-8)Neu5Ac = molecular target: Neu5Ac(a2-8)Neu5Ac
Procedure, shortened: as §1

[34] = molecular target: Neu5Gc(a2-3)Gal(b1-3)GlcNAc
Procedure, shortened: as §1

B1: Cohesin-hDCIR (Homo sapiens) (protein)
chain: LDDLDAVRIKVDTVNAKPGDTVRIPVRFSGIPSKGIANCDFVYSYDPNVLEIIEIEPGDIIVDPNPDKSFDTAVYPDRKIIVFLFAEDSGTGAYAITKDGVFATIVAKVKEGAPNGLSVIKFVEVGGFANNDLVEQKTQFFDGGANVGDTTEPATPTTPVTTPTTTDDLDAASQKYSQLLEKKTTKELVHTTLECVKKNMPVEETAWSCCPKNWKSFSSNCYFISTESASWQDSEKDCARMEAHLLVINTQEEQDFIFQNLQEESAYFVGLSDPEGQRHWQWVDQTPYNESSTFWHPREPSDPNERCVVLNFRKSPKRWGWNDVNCLGPQRSVCEMMKIHLHHHHHH
[1]
  glycan array binding signal (z-score): 5.99
[2]
  glycan array binding signal (z-score): -0.635
[3]
  glycan array binding signal (z-score): 5.33
[4]
  glycan array binding signal (z-score): 3.31
[5]
  glycan array binding signal (z-score): 0.081
Gal(a1-3)Gal(b1-4)GlcNAc
  glycan array binding signal (z-score): -0.455
[6]
  glycan array binding signal (z-score): 5.08
[7]
  glycan array binding signal (z-score): -0.655
[8]
  glycan array binding signal (z-score): -0.458
[9]
  glycan array binding signal (z-score): 2.82
[10]
  glycan array binding signal (z-score): -0.417
[11]
  glycan array binding signal (z-score): -0.584
[12]
  glycan array binding signal (z-score): -0.335
[13]
  glycan array binding signal (z-score): -0.343
[14]
  glycan array binding signal (z-score): 3.25
GalNAc(a1-3)Gal
  glycan array binding signal (z-score): 1.17
GalNAc(b1-3)Gal
  glycan array binding signal (z-score): 3.75
[15]
  glycan array binding signal (z-score): 4.3
[16]
  glycan array binding signal (z-score): 5.47
GalNAc(b1-4)GlcNAc6S
  glycan array binding signal (z-score): 0.86
GalNAc4S6S(b1-4)GlcNAc
  glycan array binding signal (z-score): -0.659
[17]
  glycan array binding signal (z-score): -0.038
[18]
  glycan array binding signal (z-score): -0.696
[19]
  glycan array binding signal (z-score): -0.597
[20]
  glycan array binding signal (z-score): -0.546
GlcNAc(b1-3)GalNAc
  glycan array binding signal (z-score): -0.415
[21]
  glycan array binding signal (z-score): -0.401
GlcNAc(b1-6)GalNAc
  glycan array binding signal (z-score): 4.02
[22]
  glycan array binding signal (z-score): -0.218
Man(a1-6)Man
  glycan array binding signal (z-score): 3.2
[23]
  glycan array binding signal (z-score): -0.554
[24]
  glycan array binding signal (z-score): 1.41
[25]
  glycan array binding signal (z-score): -0.373
[26]
  glycan array binding signal (z-score): -0.312
[27]
  glycan array binding signal (z-score): -0.66
[28]
  glycan array binding signal (z-score): -0.508
[29]
  glycan array binding signal (z-score): 0.114
[30]
  glycan array binding signal (z-score): -0.518
[31]
  glycan array binding signal (z-score): -0.342
[32]
  glycan array binding signal (z-score): -0.187
[33]
  glycan array binding signal (z-score): -0.608
Neu5Ac(a2-8)Neu5Ac
  glycan array binding signal (z-score): -0.297
[34]
  glycan array binding signal (z-score): -0.174
